The source of these data is PubChem BioAssay (Tox21).

Test [1] can be described thus: Nuclear factor erythroid 2-related factor 2/antioxidant responsive element (Nrf2/ARE) small molecule agonists: qHTS cell viability counter screen in human keratinocytes (AID 1919968; active = well fitted curve in the direction sought with a large enough effect in the repeat runs; an effect the other way counts as inactive or inconclusive; also: nearly all actives have a fitted effect of over 55% in size; also: potency is read from the fitted curve at half-maximal effect). A digest of the protocol:
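Cells of the KeratinoSens line were plated at 1,500 per well and left for 5 h before compound transfer from DMSO stocks. After a 23 h incubation (37 C, 5% CO2), CellTiter-Fluor was added. Signal was taken as fluorescence intensity 1 h later.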
(Quantitative high-throughput screening tests each substance at several concentrations.)

A short description of test [2]: Nuclear factor erythroid 2-related factor 2/antioxidant responsive element (Nrf2/ARE) small molecule agonists: luciferase reporter gene qHTS assay in human keratinocytes (AID 1919969). Also: nearly all actives have a fitted effect of over 35% in size. Also: potency is read from the fitted curve at half-maximal effect.
The target in test [3] is Gonadotropin-releasing hormone receptor (Homo sapiens) (UniProt P30968). The experiment in a line: Human gonadotropin-releasing hormone receptor (GnRHR) small molecule agonists, calcium flux assay in GnRHR-HEK293 cells (AID 1920063). Also: nearly all actives have a fitted effect of over 35% in size. A digest of the protocol:
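Compounds dissolved in DMSO are pin-transferred onto dye-loaded GnRHR-HEK293 cells, which were seeded 18 h before at 37 C/5% CO2. Calcium signal is read as fluorescence intensity at 1 s intervals for 3 min.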
Background: A change in cytosolic calcium serves as a functional read-out for many receptors and channels.

For test [4], the target named is KiSS-1 receptor (Homo sapiens) (UniProt Q969F8). The experiment in a line: Human kisspeptin (KISS1R) small molecule agonists, calcium flux assay in KISS1R-HEK293 cells (AID 1920064; active = well fitted curve in the direction sought with a large enough effect in the repeat runs; an effect the other way counts as inactive or inconclusive). A digest of the protocol: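 Cell line: HEK293, stable human KISS1R. Dye loading 1 h at 37 C after 18 h culture. Read: kinetic fluorescence, 480/540 nm, 3 min at 1 s intervals.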
Test [5] is described as follows: G protein-coupled receptor (GPCR) small molecule agonists, calcium flux assay: HEK293 wild type cell line counter screen (AID 1920065). A digest of the protocol: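 Tox21 10K compounds, 15 concentrations each in triplicate, pin-transferred in DMSO onto dye-loaded cells; kinetic read at 480/540 nm for 3 min, 1 s intervals.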
Test [6] is described as follows: p53 small molecule agonists, cell-based qHTS assay with rat liver microsomes (AID 1963578). A digest of the protocol: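 p53RE-bla cells, 4,000/well, pre-incubated 5 h, then given compounds plus rat liver microsomes (0.5 mg/mL final) and NADPH (0.5 mg/mL final). Incubation 16 h at 37 C; beta-lactamase reporter read by LiveBLAzer fluorescence after 2 h at room temperature.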

Test [7] in a line: p53 small molecule agonists, cell-based qHTS assay with rat liver microsomes: qHTS cell viability counter screen (AID 1963580). Also: nearly all actives have a fitted effect of over 45% in size. An outline of the steps: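 After the beta-lactamase ratio was read, CellTiter-Glo was added to the same wells and luminescence measured at 30 min; cells had been treated 16 h at 37 C with compounds, rat liver microsomes and NADPH (0.5 mg/mL final each).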

Test [8] in a line: p53 small molecule agonists, cell-based qHTS assay (AID 1963582; active = well fitted activation curve with a large enough effect in the signal ratio in the repeat runs, not every such curve was filed as active; the % refers to the signal ratio). A digest of the protocol: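 16 h compound exposure (37 C) of p53 response element–bla cells, preceded by 5 h recovery at 37 C/5% CO2; read-out via LiveBLAzer B/G FRET substrate, 2 h RT, fluorescence intensity.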
Test [9] deals with 5-hydroxytryptamine receptor 2A (Homo sapiens) (UniProt P28223). The experiment in a line: 5-hydroxytryptamine receptor 2A (HTR2A) small molecule antagonists, cell-based qHTS assay (AID 1963586). Also: nearly all actives have a fitted effect of over 45% in size. Also: potency is read from the fitted curve at half-maximal effect. A digest of the protocol: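 CHO cells stably expressing human HTR2A were plated for 18 h at 37 C, then loaded with calcium dye for 1 h. Compounds were preincubated 5 min at room temperature before DOI (4 nM solution) was added. Kinetic fluorescence was read for 3 min.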

The target is the same in test [10]. The experiment in a line: 5-hydroxytryptamine receptor 2A (HTR2A) small molecule agonists, cell-based qHTS assay (AID 1963587). Also: nearly all actives have a fitted effect of over 30% in size. Also: potency is read from the fitted curve at half-maximal effect. An outline of the steps:
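CHO cells stably expressing human HTR2A, plated 18 h, loaded with calcium dye 1 h at 37 C. Agonist mode: compounds added and intracellular calcium fluorescence recorded kinetically for 2 min at 1 sec intervals.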

The target in test [11] is Muscarinic acetylcholine receptor M1 (Homo sapiens) (UniProt P11229). The experiment in a line: Cholinergic receptor muscarinic 1 (CHRM1) small molecule antagonists, cell-based qHTS assay (AID 1963588). Also: nearly all actives have a fitted effect of over 40% in size. A digest of the protocol:
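Compounds were tested at 15 concentrations in three independent runs. Dye-loaded CHRM1-CHO cells were exposed 5 min at room temperature before stimulation by acetylcholine added at 50nM. Intracellular calcium was read kinetically on FDSS for 3 min.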

Test [12] has the same target. The experiment in a line: Cholinergic receptor muscarinic 1 (CHRM1) small molecule agonists, cell-based qHTS assay (AID 1963589). Also: nearly all actives have a fitted effect of over 35% in size. An outline of the steps: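 Homogeneous fluorescence calcium flux, agonist mode. Human M1-expressing CHO cells; compound dosed at 15 concentrations, three independent runs; signal sampled every 1 sec.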
Test [13] is described as follows: cAMP Responsive Elements (CRE) small molecule agonists, cell-based qHTS assay (AID 1963590). A digest of the protocol: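 HEK 293T cells stably bearing CRE-bla were plated at 2,000 cells per well and rested 18 h. Compounds, positive controls or DMSO were added for 3 h at 37 C. LiveBLAzer B/G substrate was then loaded for 2 h at room temperature.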
Test [14] in a line: cAMP Responsive Elements (CRE) small molecule antagonists, cell-based qHTS assay (AID 1963591; active = well fitted inhibition curve with a large enough effect in the signal ratio in the repeat runs, not every such curve was filed as active; the % refers to the signal ratio). A digest of the protocol:
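First, CRE-bla HEK293T cells settled 18 h at 37 C. Next, compound and 0.25 uM final NKH477 were applied for 3 h. Last, LiveBLAzer B/G substrate was loaded for 2 h at room temperature.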

For test [15], the target named is Beta-2 adrenergic receptor (Homo sapiens) (UniProt P07550). The experiment in a line: Adrenergic beta2 receptor (ADRB2) small molecule antagonists, cell-based qHTS assay (AID 1963592). Also: nearly all actives have a fitted effect of over 50% in size. Also: potency is read from the fitted curve at half-maximal effect. An outline of the steps:
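Assay format: CHO-ADRB2 cells, 18-20hr seeding at 37C/5% CO2, then compound plus 1nM isoproterenol agonist mix for 0.5hr RT. Homogeneous time-resolved fluorescence cAMP detection after 1hr, expressed as 665/615 nm ratio.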

For test [16] the target is unchanged. The experiment in a line: Adrenergic beta2 receptor (ADRB2) small molecule agonists, cell-based qHTS assay (AID 1963593).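 Also: CHO cells stably overexpressing human ADRB2.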 An outline of the steps: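 CHO cells stably over-expressing ADRB2 were plated overnight at 37C, then dosed with compounds plus a stimulation mix containing 100uM IBMX and 25uM Ro-20-1724 for 0.5hr at room temperature. cAMP was measured by HTRF competition, 1hr.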

For test [17], the target named is D(2) dopamine receptor (Homo sapiens) (UniProt P14416). The experiment in a line: Dopamine D2 receptor (DRD2) small molecule antagonists, cell-based qHTS assay (AID 1963595; active = well fitted inhibition curve with a large enough effect in the signal ratio in the repeat runs, with a control signal flat; the % refers to the signal ratio; also: potency is read from the fitted curve at half-maximal effect). An outline of the steps:
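Stable D2 receptor HEK293 line, 24 h after seeding. Compound preincubated 10 min, then quinpirole (12 nM) with forskolin analogue NKH477 (200 nM), 30 min, room temperature. Detection by time-resolved FRET of cAMP.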

Test [18] can be described thus: p53 small molecule agonists, cell-based qHTS assay: qHTS cell viability counter screen (AID 1963581). Also: nearly all actives have a fitted effect of over 45% in size. A digest of the protocol: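 ATP content measured by luminescence in HCT-116 p53RE-bla cells treated 16 h at 37 C, same wells as the reporter screen.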
In test [19] the target is D(2) dopamine receptor (Homo sapiens) (UniProt P14416). The experiment in a line: Dopamine D2 receptor (DRD2) small molecule agonists, cell-based qHTS assay (AID 1963594). Also: nearly all actives have a fitted effect of over 35% in size. An outline of the steps:
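HEK293 cells stably expressing human DRD2, pre-treated with PDE inhibitor Ro20-1724 (0.1 mM final) and compound 10 min at room temperature, then stimulated with NKH477 (200nM […]) for 30 min. cAMP read by HTRF (665/620 nm).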

The nature of test [20]: p53 small molecule agonists, cell-based qHTS assay with human liver microsomes: qHTS cell viability counter screen (AID 1963579). Also: nearly all actives have a fitted effect of over 45% in size. Also: potency is read from the fitted curve at half-maximal effect. A digest of the protocol:
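p53RE-bla cells, 4,000/well, dosed 5 hours after plating, with human liver microsomes (0.5 mg/mL final) plus NADPH (0.5 mg/mL final), 16 hours at 37 C. Viability read as CellTiter-Glo luminescence after 30 min at room temperature.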

Structures are written as SMILES. Results filed as inconclusive are left out. The source made the active and inactive calls. Unless noted, calls follow the shape of the full dose curve.

Chain of Beta-2 adrenergic receptor (Homo sapiens) (P07550 whole entry, looked up): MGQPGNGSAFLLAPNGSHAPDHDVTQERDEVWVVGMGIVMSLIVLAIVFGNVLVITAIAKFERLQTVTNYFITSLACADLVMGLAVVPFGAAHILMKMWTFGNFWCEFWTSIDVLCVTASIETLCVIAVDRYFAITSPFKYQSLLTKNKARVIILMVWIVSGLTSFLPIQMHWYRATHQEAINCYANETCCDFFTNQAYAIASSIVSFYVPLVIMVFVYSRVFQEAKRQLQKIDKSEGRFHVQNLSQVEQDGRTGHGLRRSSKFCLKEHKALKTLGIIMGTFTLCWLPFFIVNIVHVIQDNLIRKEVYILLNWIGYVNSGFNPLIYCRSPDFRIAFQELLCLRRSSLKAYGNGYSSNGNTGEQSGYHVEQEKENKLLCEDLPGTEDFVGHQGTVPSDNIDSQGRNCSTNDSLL
Chain of Muscarinic acetylcholine receptor M1 (Homo sapiens) (P11229 whole entry, looked up): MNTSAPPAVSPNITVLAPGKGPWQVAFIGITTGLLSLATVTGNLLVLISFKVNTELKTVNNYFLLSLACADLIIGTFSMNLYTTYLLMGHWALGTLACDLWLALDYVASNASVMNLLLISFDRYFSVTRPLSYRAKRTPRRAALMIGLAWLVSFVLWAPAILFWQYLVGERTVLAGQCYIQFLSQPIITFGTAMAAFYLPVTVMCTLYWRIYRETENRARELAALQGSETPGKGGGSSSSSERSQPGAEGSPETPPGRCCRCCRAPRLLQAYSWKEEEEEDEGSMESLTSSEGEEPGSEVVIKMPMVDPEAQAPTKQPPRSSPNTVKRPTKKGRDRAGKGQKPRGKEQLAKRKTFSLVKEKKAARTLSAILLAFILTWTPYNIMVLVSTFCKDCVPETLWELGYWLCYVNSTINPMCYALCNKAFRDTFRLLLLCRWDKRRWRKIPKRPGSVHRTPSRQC
Chain of Gonadotropin-releasing hormone receptor (Homo sapiens) (P30968 whole entry, looked up): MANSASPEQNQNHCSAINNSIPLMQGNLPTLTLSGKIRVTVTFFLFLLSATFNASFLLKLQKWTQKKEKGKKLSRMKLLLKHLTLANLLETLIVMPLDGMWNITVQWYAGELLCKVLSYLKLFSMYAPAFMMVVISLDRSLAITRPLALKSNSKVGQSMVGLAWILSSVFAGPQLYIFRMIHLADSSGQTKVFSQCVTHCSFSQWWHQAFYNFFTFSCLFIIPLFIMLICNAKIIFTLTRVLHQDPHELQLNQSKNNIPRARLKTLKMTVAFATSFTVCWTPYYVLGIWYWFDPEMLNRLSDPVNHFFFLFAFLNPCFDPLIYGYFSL
Chain of KiSS-1 receptor (Homo sapiens) (Q969F8 whole entry, looked up): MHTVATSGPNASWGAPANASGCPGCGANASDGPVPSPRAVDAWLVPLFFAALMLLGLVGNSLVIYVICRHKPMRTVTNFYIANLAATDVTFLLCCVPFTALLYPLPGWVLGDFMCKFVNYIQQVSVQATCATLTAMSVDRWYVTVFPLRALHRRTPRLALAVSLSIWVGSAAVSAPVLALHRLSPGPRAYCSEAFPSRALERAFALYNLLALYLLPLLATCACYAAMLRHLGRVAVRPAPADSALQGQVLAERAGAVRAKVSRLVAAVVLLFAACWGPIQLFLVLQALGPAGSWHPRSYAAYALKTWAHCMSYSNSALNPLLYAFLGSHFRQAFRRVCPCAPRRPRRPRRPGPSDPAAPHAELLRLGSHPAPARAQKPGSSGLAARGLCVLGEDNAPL
Chain of D(2) dopamine receptor (Homo sapiens) (P14416 whole entry, looked up): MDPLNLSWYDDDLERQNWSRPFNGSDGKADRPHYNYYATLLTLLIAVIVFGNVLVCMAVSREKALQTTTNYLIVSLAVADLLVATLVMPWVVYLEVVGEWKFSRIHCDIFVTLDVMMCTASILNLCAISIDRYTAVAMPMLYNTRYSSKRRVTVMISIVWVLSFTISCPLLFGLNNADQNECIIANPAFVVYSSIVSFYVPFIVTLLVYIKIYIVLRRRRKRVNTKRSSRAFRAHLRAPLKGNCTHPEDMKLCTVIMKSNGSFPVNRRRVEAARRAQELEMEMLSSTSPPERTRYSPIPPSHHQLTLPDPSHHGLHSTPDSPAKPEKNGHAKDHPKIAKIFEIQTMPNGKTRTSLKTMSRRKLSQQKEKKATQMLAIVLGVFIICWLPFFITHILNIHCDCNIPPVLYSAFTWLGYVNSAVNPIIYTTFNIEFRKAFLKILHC
Chain of 5-hydroxytryptamine receptor 2A (Homo sapiens) (P28223 whole entry, looked up): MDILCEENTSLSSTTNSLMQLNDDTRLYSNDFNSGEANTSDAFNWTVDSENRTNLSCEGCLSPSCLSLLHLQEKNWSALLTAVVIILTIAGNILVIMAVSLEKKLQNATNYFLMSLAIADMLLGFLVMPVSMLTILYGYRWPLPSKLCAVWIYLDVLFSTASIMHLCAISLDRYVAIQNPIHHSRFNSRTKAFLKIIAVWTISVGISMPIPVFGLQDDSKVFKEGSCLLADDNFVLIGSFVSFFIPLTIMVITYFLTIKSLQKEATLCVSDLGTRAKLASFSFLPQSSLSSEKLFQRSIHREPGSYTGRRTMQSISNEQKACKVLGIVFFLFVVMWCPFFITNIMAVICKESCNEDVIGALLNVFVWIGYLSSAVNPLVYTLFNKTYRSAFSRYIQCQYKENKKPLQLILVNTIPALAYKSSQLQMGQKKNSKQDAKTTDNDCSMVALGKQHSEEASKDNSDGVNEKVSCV

As to `CC(=O)CN(CC(C)=O)N=O`, the Potency entry in test [1], in test [2], in [3], in test [4], in test [5] and in [6] was “inactive” each time. The Potency entry in [7], in [8], in test [9], in [10], in test [11] and in test [12] was “inactive” in each case. In addition, the Potency entry in test [13], in test [14], in [15], in [16] and in test [17] was “inactive” each time.
In the case of `NC1CCC(CC2CCC(N)CC2)CC1` (configuration not stated), the Potency in test [1] is 23.9 µM (active); in [10], 19.2 µM (active). The Potency result in test [2], in test [3], in test [4], in test [5], in [6] and in [7] was “inactive” each time. Also, the Potency result in test [18], in [8], in test [9], in [11], in test [12] and in test [13] was “inactive” in each case. Also, the Potency entry in test [15], in test [16], in test [19] and in test [17] was “inactive” throughout.
With `O=CC(Br)(Br)Br`, the Potency in [1] was 8.61 µM (active); in test [2], 3.05 µM (active). The Potency entry in test [3], in [4], in test [5], in test [6], in test [7] and in [18] was “inactive” each time. For the same compound, the Potency entry in test [9], in test [11], in test [12], in test [13] and in test [17] was “inactive” in each case.
Turning to `NC(=O)C(Cl)Cl`, the Potency entry in [1], in test [2], in test [3], in test [4], in [5] and in [6] was “inactive” throughout. The Potency entry in test [20], in test [8], in [10], in [11], in test [12] and in test [13] was “inactive” throughout. Besides, the Potency result in test [15], in [19] and in test [17] was “inactive” throughout.
For the compound `CCc1ccc(C2CCNCC2)cc1`, the Potency result in [1], in test [2], in test [3], in [4], in test [5] and in test [6] was “inactive” in each case. Besides, the Potency entry in test [7], in [8], in [11], in test [13], in test [14] and in test [15] was “inactive” throughout. Further, in test [19], the Potency entry is “inactive”. Moreover, the Potency in test [9] is 18.3 µM (active); in test [10] it was 8.49 µM (active).
Regarding `C(COCC1CO1)OCC1CO1` (configuration not stated), the Potency result in test [1], in test [3], in [4], in test [5], in test [6] and in [8] was “inactive” each time. The Potency entry in test [9], in test [10], in test [11], in [12], in [13] and in test [14] was “inactive” throughout. Also, the Potency entry in test [15] and in test [17] was “inactive” in each case. In addition, the Potency was 68.6 µM (active) in test [2] and 32.4 µM (active) in [20].
With `O=[Se]=O`, the Potency result in test [1], in test [2], in [3], in [4], in [5] and in test [6] was “inactive” each time. Besides, the Potency entry in test [7], in [18], in [9], in [10], in test [11] and in [12] was “inactive” throughout. The Potency entry in [14], in test [15], in test [19] and in test [17] was “inactive” throughout.
As to `Fc1ccc(C(OCCN2CCN(CCCc3ccccc3)CC2)c2ccc(F)cc2)cc1`, the Potency was 13.3 µM (active) in [1], 1.3 µM (active) in test [9], 29.8 µM (active) in test [15] and 26.6 µM (active) in test [17]. In addition, the Potency result in [2], in test [3], in test [4], in test [5], in test [6] and in [7] was “inactive” each time. The Potency entry in test [18], in [10], in test [11], in test [12] and in test [19] was “inactive” in each case.
As to `O=C(Cl)c1ccccc1F`, the Potency entry in test [1], in test [2], in test [3], in test [4], in test [5] and in test [6] was “inactive” throughout. In addition, the Potency result in [7], in [18], in [8], in test [9], in test [10] and in [11] was “inactive” each time. Moreover, the Potency result in test [13], in [14], in test [15], in [19] and in [17] was “inactive” each time.
